Compound activity from PubChem BioAssay.
An excerpt weighted towards active compounds, which were near 1.3% of everything screened.
IL2 activator: qHTS of IL-2 Activators; IL-2 activation reporter assay, cell-based qHTS; stimulated with anti-CD3/CD4/CD28 beads; in transgenic mouse T cells; activation, % (series mostly up to about 46 µM); actives 0.065% (n = 360,000); AID 652025, 2013; in the data active = activation above about 50%; inconclusive = mostly about 30% to 49%; note: 0% is about no effect
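Quantitative HTS in unstimulated transgenic mouse T cells, with memory T cells as non-tolerant control and PMA/ionomycin as tolerance-bypass control. Compound pretreatment lasted 60 minutes before 18 h bead stimulation; EGFP/DsRed fluorescence read.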
BRCA1 expr up: qHTS Assay to Identify Small Molecule Activators of BRCA1 Expression; actives 1.1% (n = 380,000); MCF7-BRCA1-FFLuc reporter, luminescence, 48 h; response scale: scaled: vehicle 0%, 10 µM genistein 100%; Potency, µM (series often up to 46.1 µM), inactives show at the top dose activation, actives largely listed as activators; AID 624202, 2012; note: potency is the fitted concentration of half-maximal effect; nearly all actives have a fitted effect of over 80% in size
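MCF7 cells carrying a BRCA1-firefly luciferase reporter (2000 cells/well, phenol-red free MEM) were attached for 2 h at 37 °C, then given compounds for 48 h. Luminescence was read 15 min after luciferase reagent; activity normalized to genistein (10 microM) and DMSO.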
Mito fusion yeast: qHTS Assay for Small Molecule Inhibitors of Mitochondrial Division or Activators of Mitochondrial Fusion. S. cerevisiae fusion-defective mutant growth rescue, CellTiterGlo 48 h. actives 0.23% (n = 320,000). Potency, µM (highest dose often 46.1 µM), for inactives: top-dose growth rescue (activation), actives largely listed as activators; note: potency is the fitted concentration of half-maximal effect; % of control where 0% means no effect; nearly all actives have a fitted effect of over 45% in size
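S. cerevisiae fusion-defective temperature-sensitive mutants (e.g. fzo1-1, mgm1-5) grown 48 h at 37C in YPEG (ethanol/glycerol non-fermentable) medium with 23 nl compound per well; growth rescue read as CellTiterGlo luminescence.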
TCR act: Activators of T cell receptors: qHTS campaign | AID 504894, 2011 | Potency, µM (doses to about 9.22 µM), for the others: at the top dose activation of IL-2 secretion, most hits filed as activators | primary human leukocytes, anti-CD3, IL-2 HTRF, 48 h | 330,000 tested, under 10 active; note: % of control where 0% means no effect
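48 hr co-incubation of compounds, a-CD3 beads and primary human leukocytes; IL-2 quantified homogeneously by HTRF with anti-IL-2 K and d2 conjugates.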
PTHR1 ag: qHTS for PTHR1 Agonists: Primary Screen; HEK293 GP2 PTHR1 cells, GloSensor cAMP luminescence, 1 h; actives 0.075% (n = 410,000); Potency, µM (top dose mostly 115 µM), without a hit: at the top dose activation, most hits filed as activators; note: potency is the fitted concentration of half-maximal effect; nearly all actives have a fitted effect of over 55% in size
Target sequence (Q03431 whole entry, looked up): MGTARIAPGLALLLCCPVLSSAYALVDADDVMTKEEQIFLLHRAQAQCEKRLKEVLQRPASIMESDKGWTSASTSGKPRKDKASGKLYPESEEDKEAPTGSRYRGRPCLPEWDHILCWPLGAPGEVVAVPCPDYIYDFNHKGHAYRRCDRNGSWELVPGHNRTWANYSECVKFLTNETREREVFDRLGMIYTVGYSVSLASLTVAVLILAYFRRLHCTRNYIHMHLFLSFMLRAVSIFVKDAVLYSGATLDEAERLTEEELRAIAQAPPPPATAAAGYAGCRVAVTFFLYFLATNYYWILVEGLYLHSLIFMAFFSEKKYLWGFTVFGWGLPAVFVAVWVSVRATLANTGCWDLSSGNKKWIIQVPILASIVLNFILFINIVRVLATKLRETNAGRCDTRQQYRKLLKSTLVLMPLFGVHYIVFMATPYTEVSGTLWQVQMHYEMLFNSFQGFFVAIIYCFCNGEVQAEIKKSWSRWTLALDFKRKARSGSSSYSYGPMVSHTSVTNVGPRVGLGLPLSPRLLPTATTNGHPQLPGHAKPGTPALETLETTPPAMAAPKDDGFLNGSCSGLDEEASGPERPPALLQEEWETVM
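HEK-293-derived GP2 cells expressing PTHR1 and a GloSensor cAMP reporter, 3,000/well, plated overnight, given luciferin plus IBMX (each 0.5 mM as added) for 1 h at 37 °C, then compound for 1 h at 37 °C. Luminescence was read after 15 min at room temperature.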
BCR signal inh: qHTS Assay to Find Inhibitors of Chronic Active B-Cell Receptor Signaling; Potency, µM (top dose mostly 46.1 µM), without a hit: top-dose activity change, negative = inhibition, usual class: inhibitors; actives 0.05% (n = 340,000); ABC-DLBCL IkBa-CBG/CBR reporter, luminescence ratio, 4 h; AID 493014, 2011; active = well fitted inhibition curve with a large enough effect in the signal ratio, with a control signal flat, not every such curve was filed as active; inconclusive = small, poorly fitted or top-dose-only effect, or effect the other way, or a change in a side signal; the % refers to the signal ratio;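 note: potency is the fitted concentration of half-maximal effect; plate controls were basal doxycycline-induced cells for no effect and cells given 10 µM MG132 for full effect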
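Doxycycline induced both beetle luciferases in TMD8 lymphoma cells; IKK-driven degradation limits the IkappaBalpha-fused green signal, while red luminescence normalises for cell number and nonspecific effects. Compounds tested up to 46 uM, 4 hrs.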
Active calls of the source: *; i = inactive; ? = inconclusive; / = not tested or not shown; [ ] = another dose, or the depositor's remark. Unless noted, calls come from the whole dose curve; as a rule, active = well fitted curve in the direction sought with a large enough effect; inconclusive = small, poorly fitted or top-dose-only effect, or another doubt; inactive = no such curve, though single readings can be large; an effect the other way counts as inactive or inconclusive.

SMILES	IL2 activator	BRCA1 expr up	Mito fusion yeast	TCR act	PTHR1 ag	BCR signal inh
N#C/C(=C\c1cccs1)C(=O)NCc1ccccc1	-0.3	-10.5%	-4.0%	-4.9%[46.1 µM]	-17.6%	?
O=C(Nc1cccc([N+](=O)[O-])c1)Nc1ccc2c(c1)CCC2	-4.0	-1.9%	1.3%	6.3%	i	?
Cc1ccc(S(=O)(=O)N2CCC(c3nnc(-c4cccc(C)c4)o3)CC2)cc1	/	/	/	/	-2.0%	/
COc1cc(/C=N/N=C2/NC(=O)C(CC(=O)O)S2)ccc1OCc1ccc(Cl)cc1 (stereo not drawn)	-1.3	3.98µM*	9.2%	4.4%[46.1 µM]	-25.0%	17.7%
Cc1cc(-c2ccccc2)nc(Oc2ccc(C(C)(C)C)cc2)c1S(C)(=O)=O	-0.6	-46.2%	8.91µM*	0.1%	-72.4%[57.5 µM]	?
Cc1[nH]nc(N)c1N=Nc1ccc(Br)cc1	/	/	21.9%	/	/	-14.1%
CCCC1CCC(c2ccc(OCC)cc2)=CC1=O (stereo not drawn)	-0.7	8.91µM*	-5.1%	-3.6%	-36.1%	-7.1%
O=S1(=O)CC(N2CCN(Cc3ccccc3F)CC2)CN1Cc1cn(Cc2cccc(Cl)c2)nn1 (stereo not drawn)	-0.7	0.0%	/	/	-64.5%	/
CCOc1ccc(C(=O)Nc2ccc(N3CCN(C)CC3)cc2)cc1	-0.1	48.2%	1.4%	0.6%	i	0.4%
O=C(CCN1CCN(CCO)CC1)Nc1ccc(OCc2ccccc2)cc1	-2.8	12.3%	1.3%	3.5%	i	/
Cc1cc(N2CCN(C)CC2)nc2ccc(NC(=O)Nc3cccc(Cl)c3)cc12	/	/	/	/	i	/
CC(C)=CC(=O)Nc1ccc(OCc2ccccc2)cc1	-0.7	2.82µM*	6.1%	-3.2%	i	-5.7%
O=C(CSc1nc2ccccc2n1CC(=O)N1CCCCC1)N1CCCCC1	3.6	-11.5%	-8.6%	-0.5%	-1.0%	11.0%
O=C(CCS(=O)(=O)c1ccccc1)N1CCN(c2ccccc2)CC1	-0.3	3.16µM*	-3.4%	-3.8%	-21.1%	4.1%
Cc1ccc(NC(=O)c2ccc3c(c2)NC(=O)CS3)nc1	-4.6	7.94µM*	-1.2%	-2.5%	-16.5%	?
CN(c1ccccc1)S(=O)(=O)c1nnc(NC(=O)COc2ccccc2)s1	-2.4	-5.7%	22.9%	-1.2%	-21.2%	3.6%
COc1ccc2c(CN(C)Cc3ccccc3)cc(=O)oc2c1	0.0	5.01µM*	/	/	-41.9%	/
COc1cc(OC)c2cc(C(=O)N/N=C/c3cccc(OC)c3O)[nH]c2c1	-1.1	-16.3%	1.5%	-2.5%	-2.8%	?
S=c1[nH]c2cc(-c3ccccc3)ccc2o1	-3.7	52.3%	15.8µM*	-1.6%	-7.5%	?
O=C(c1coc2ccc(O)cc12)C1CC1	0.0	52.8%	-2.9%	2.0%	-4.0%[57.5 µM]	?
CCCCCCN1C=CC=C/C1=C/C=C(C#N)C#N	11.9	-10.0%	12.6µM*	1.1%[46.1 µM]	-3.1%	-0.3%
O=C(CCN1C(=O)c2cccc3cccc(c23)C1=O)NC1CCS(=O)(=O)C1 (stereo not drawn)	-2.7	10µM*	-1.5%	1.2%	-2.2%	-3.7%
O=C(c1ccc(Cl)cc1)N1CCn2c1nc1ccccc12	1.0	58.7%	27.0%	-1.6%	-15.2%	-1.9%
